Screens as filed in PubChem.
Only some compounds are listed: those with a hit (about 1.1% of all), similar ones and a draw of the others.
TrxR1 inh-1: inhibitors of rat thioredoxin reductase 1; recombinant rTrxR1, NADPH fluorescence consumption, selenite substrate; hit rate 1% among 390,000; O89049; Potency, µM (doses to about 114 µM), without a hit: top-dose activity change, negative = inhibition, hits mostly inhibitors; also: potency is read from the fitted curve at half-maximal effect; % is scaled to controls: 0 for no effect and ±100 for the full control effect; nearly all actives have a fitted effect of over 65% in size
Target sequence (O89049 whole entry, looked up): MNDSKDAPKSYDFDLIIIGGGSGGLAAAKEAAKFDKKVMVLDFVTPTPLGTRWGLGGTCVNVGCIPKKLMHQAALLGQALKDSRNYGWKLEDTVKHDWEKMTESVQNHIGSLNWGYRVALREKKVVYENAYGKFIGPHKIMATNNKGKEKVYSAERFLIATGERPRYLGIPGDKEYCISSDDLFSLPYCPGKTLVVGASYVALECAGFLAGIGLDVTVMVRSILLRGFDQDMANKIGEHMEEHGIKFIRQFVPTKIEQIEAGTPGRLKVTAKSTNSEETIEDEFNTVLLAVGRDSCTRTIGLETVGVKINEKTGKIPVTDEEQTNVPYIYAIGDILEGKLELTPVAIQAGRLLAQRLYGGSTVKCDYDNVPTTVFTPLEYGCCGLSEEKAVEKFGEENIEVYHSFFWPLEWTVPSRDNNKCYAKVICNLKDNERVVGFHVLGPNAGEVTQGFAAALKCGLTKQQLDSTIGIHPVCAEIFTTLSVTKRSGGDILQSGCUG
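Rat TrxR1 (90 nM in the dispensed reagent) was pre-reduced with 400 uM NADPH for 5 min at room temperature, then incubated with compound for 15 min. After 400 uM selenite was added, NADPH fluorescence (Ex 340/Em 450 nm) was followed for 8 min.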
RGS4 inhibitor: blocks human RGS4-accelerated GTP hydrolysis. P49798. Transcreener GDP fluorescence polarization, RGS4-accelerated GTP hydrolysis. Potency, µM (titrated, usually from 114 µM), inactives show at the highest dose activity change, negative = inhibition, usual class: inhibitors. hit rate 0.039% among 390,000. AID 504845; also: potency is read from the fitted curve at half-maximal effect; % is scaled to controls: 0 for no effect and ±100 for the full control effect; nearly all actives have a fitted effect of over 75% in size
Target sequence (P49798 whole entry, looked up): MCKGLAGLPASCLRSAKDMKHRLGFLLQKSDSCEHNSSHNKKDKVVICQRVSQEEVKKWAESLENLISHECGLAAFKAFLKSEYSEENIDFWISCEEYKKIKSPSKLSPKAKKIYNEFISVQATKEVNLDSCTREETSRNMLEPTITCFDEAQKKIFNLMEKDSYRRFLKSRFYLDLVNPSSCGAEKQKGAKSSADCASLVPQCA
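MLSMR compounds (23 nl, pin-transferred) preincubated 10 min at room temperature with a 500nM (2x) first reagent, then RGS4 at 900nM (2x) plus Transcreener GDP mix added; fluorescence polarization (620/688 nm) read before and after 90 min at 30 °C.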
Eya2 inh: Eya2 (human) phosphatase inhibition | Potency, µM (top dose mostly 76.9 µM), for inactives: top-dose activity, negative = inhibition, hits mostly inhibitors | O00167 | AID 488837 | recombinant Eya2, OMFP fluorescence dephosphorylation (OMFP is methylfluorescein phosphate) | hit rate 0.006% among 330,000; also: potency is read from the fitted curve at half-maximal effect; % is scaled to controls: 0 for no effect and ±100 for the full control effect
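Eya2 (0.2 uM) preincubated 10 min at ambient with compound, then OMFP substrate added at 50 uM; 10 min reaction in 50 mM HEPES pH 7.5, 50 mM NaCl, 5 uM MgCl2, 0.05% BSA, 1 mM DTT. Fluorescence read at Ex 485/Em 525 nm.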
IDH1 R132H inh: inhibitors of human mutant IDH1 R132H | O75874 | IDH1-R132H enzyme, NADPH consumption, diaphorase/resazurin fluorescence | Potency, µM (titrated, usually from 76.6 µM), inactives show at the highest dose activity change, negative = inhibition, usual class: inhibitors | hit rate 0.093% among 390,000 | AID 602179; also: potency is read from the fitted curve at half-maximal effect; % is scaled to controls: 0 for no effect and ±100 for the full control effect; nearly all actives have a fitted effect of over 65% in size
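IDH1-R132H (0.5 ug/mL dispensed) in pH 7.5 Tris buffer was preincubated 30 min with compound, then given a substrate mix of 0.016 mM NADPH and 2 mM alpha-KG for 80 min at room temperature; remaining NADPH was read by diaphorase/resazurin fluorescence.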
TrxR1 substrate: is turned over as a substrate by rat TrxR1; purified TrxR1 substrate turnover, NADPH consumption readout; AID 588456; hit rate 0.01% among 390,000; O89049; Potency, µM (titrated, usually from 114 µM), inactives show top-dose activity change, negative = substrate turnover; also: potency is read from the fitted curve at half-maximal effect; % is scaled to controls: 0 for no effect and ±100 for the full control effect; nearly all actives have a fitted effect of over 50% in size
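Rat TrxR1, dispensed at 90 nM, was prereduced with 400 uM NADPH (final) for 5 min at ~22 deg C, then incubated with compound 15 min before 400 uM selenite. A first-read NADPH fluorescence drop versus no-compound background flagged substrates.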
TRb SRC2 Alpha: TRb-SRC2 (human) interaction inhibition; hit rate 50% among 30; shares compounds with TrxR1 inh-1; Potency, µM; AID 2444; AlphaScreen TRb LBD-SRC2 peptide binding, luminescence; calls by dose curve
HepG2 tox: reduces HepG2 viability in TRb-SRC2 counter-screen; HepG2 viability, ATP luminescence (CellTiter-Glo), 72 h; Potency, µM; AID 2447; shares compounds with TrxR1 inh-1; hit rate 50% among 40; calls by dose curve
AR SRC2 FP: AR-SRC2 (human) interaction inhibition, selectivity; 25 tested, under 10 active; shares compounds with TrxR1 inh-1; AR-LBD Tx-SRC2-3 fluorescence polarization, 3 h; calls only; AID 2448; call rule not given here
PPARg-DRIP2 inh: selectivity of TRb-SRC2 inhibitors: human PPARgamma coactivator binding inhibition. shares compounds with TrxR1 inh-1. PPARg LBD / Texas Red DRIP-2 peptide, fluorescence polarization, 3 h. Potency, µM. 25 tested, under 10 active. AID 2449; calls by dose curve
VDR SRC2 FP: disrupts human vitamin D receptor binding to SRC2 peptide | shares compounds with TrxR1 inh-1 | VDR LBD/SRC2-3 peptide, fluorescence polarization, 3 h | Potency, µM | 25 tested, under 10 active | AID 2455; calls by dose curve
TRb SRC2 FluoFP: disrupts human TRb binding to fluorescein-SRC2 peptide; shares compounds with TrxR1 inh-1; TRb LBD / fluorescein-SRC2 peptide, fluorescence polarization; Potency, µM; 20 tested, under 10 active; AID 2487; call rule not given here
GR counterassay: inhibits human glutathione reductase in TrxR1 counterassay; purified GR, DTNB reduction absorbance 405 nm kinetic; AID 652020; 55 tested, under 10 active; activity change, negative = inhibition, % at 57.1 µM; shares compounds with TrxR1 inh-1
TrxR1 inh-2: blocks rat thioredoxin reductase 1 in hit validation. shares compounds with TrxR1 inh-1. recombinant TrxR1, NADPH fluorescence consumption, selenite substrate. Potency, µM, usual class: inhibitors. hit rate 50% among 55
TrxR1 insulin: TrxR1 inhibition in insulin mechanism assay. hit rate 20% among 55. TrxR1 Trx-coupled insulin reduction, NADPH absorbance 340 nm. Potency, µM. shares compounds with TrxR1 inh-1;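 active = compounds with a measured potency under 100 micromolar; inconclusive = filed, but no rule given; inactive = potency at or above that, or unmeasurable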
TrxR1 inh-3: blocks rat TrxR1 reduction of DTNB; shares compounds with TrxR1 inh-1; purified TrxR1, DTNB reduction, A412; Potency, µM; hit rate 90% among 55; AID 652256;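 active = a half-inhibiting concentration could be measured and was below 100 µM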
* marks the source's active call; other numbers are inactive results; i = inactive; ? = inconclusive; . = no result shown; [ ] = another dose, or the depositor's remark. Unless noted, calls follow the shape of the dose curve; as a rule, active = well fitted curve in the direction sought with a large enough effect; inconclusive = small, poorly fitted or top-dose-only effect, or another doubt; inactive = no such curve, though single readings can be large; an effect the other way counts as inactive or inconclusive.

SMILES | TrxR1 inh-1 | RGS4 inhibitor | Eya2 inh | IDH1 R132H inh | TrxR1 substrate | HepG2 tox | GR counterassay | TrxR1 inh-2 | TrxR1 insulin | TrxR1 inh-3 | others
CC(=O)c1cccc(NC(=O)C(C)OC(=O)c2ccc(S(C)(=O)=O)c([N+](=O)[O-])c2)c1 (stereo unspecified) | 7.08µM* | 1.2% | . | . | 1.1% | ? | . | . | . | . | TRb SRC2 Alpha=39.9µM*;AR SRC2 FP=i;PPARg-DRIP2 inh=?;VDR SRC2 FP=?;TRb SRC2 FluoFP=61.9µM*
CC(C)(C)c1cc(CN2CCN(CCO)CC2)cc(C(C)(C)C)c1O | 7.94µM* | 2.0% | -5.9% | 0.1% | 5.1%[57.1 µM] | . | 0.2 | ? | i | 1.27µM*
CCN(CC)C(=O)COC(=O)c1ccc(S(C)(=O)=O)c([N+](=O)[O-])c1 | . | . | . | . | . | ? | . | . | . | .
CCC(COC)NCc1cn(-c2ccc(F)cc2F)nc1-c1ccccc1C (stereo unspecified) | 1.6% | -16.6% | -7.3% | -0.2% | -4.0% | . | . | . | . | .
CCc1ccc(CNCc2cccs2)cc1 | 18.6%[57.1 µM] | 7.5% | -1.9% | 2.6% | 8.7%[57.1 µM] | . | . | . | . | .
COc1ccccc1CNC(=O)COC(=O)c1ccc(Cl)nc1 | -5.4% | 16.7% | 2.2% | -1.3% | -5.0% | . | . | . | . | .
CS(=O)(=O)c1ccc(C(=O)OCC(=O)Nc2ccc(OC(F)(F)F)cc2)cc1[N+](=O)[O-] | 3.55µM* | 0.5% | . | . | -3.2% | i | . | . | . | . | TRb SRC2 Alpha=16.7µM*;AR SRC2 FP=i;PPARg-DRIP2 inh=i;VDR SRC2 FP=i;TRb SRC2 FluoFP=i
O=C(c1cccc2nccnc12)N1CCCC(Nc2ccc(F)c(F)c2)C1 (stereo unspecified) | 15.0% | -22.9% | -10.0% | 2.7% | 1.6% | . | . | . | . | .
CS(=O)(=O)c1ccc(C(=O)OCC(=O)N2CCC(Cc3ccccc3)CC2)cc1[N+](=O)[O-] | . | . | . | . | . | 9µM* | . | . | . | .
Cc1ccc(Nc2c(-c3ccc(C)o3)nc3cnccn23)cc1 | 3.98µM* | ? | 1.7% | -0.4% | 12.8%[57.1 µM] | . | -12.2 | ? | i | 1.99µM*
C=C(CN(C)C)C(=O)c1ccc(C)cc1C | 2µM* | ? | . | -2.5% | 15.5%[11.4 µM] | . | . | . | . | .
O=c1c(Cl)c(Cl)cnn1Cc1nnc(-c2ccc(Cl)cc2)o1 | 7.08µM* | -47.3% | -10.0% | 13.3% | 8.6% | . | 0.6 | 8.44* | i | 3.44µM*
Cn1c2ccccc2c(=O)c2ccc(NCc3ccc4c(c3)OCO4)cc21 | 13.0% | -10.3% | . | -3.8% | 38.6% | . | . | . | . | .
CCOc1ccc(C2NC(=O)c3n[nH]c(C)c32)cc1 (stereo unspecified) | -11.9% | 20.8% | 4.6% | -4.2% | -5.6% | . | . | . | . | .
Cc1ccc(CNC(=O)c2cn(C)c(=O)c3c2c2ccccc2n3C)o1 | 15.8µM* | -23.2% | 3.3% | -0.1% | 10.0% | . | -14.6 | ? | i | 1.51µM*
CS(=O)(=O)c1ccc(C(=O)OCC(=O)N2CCOCC2)cc1[N+](=O)[O-] | . | . | . | . | . | i | . | . | . | .
Cc1ccnc(NC(=O)CCC(=O)N(CC(=O)NCc2ccc(F)cc2)Cc2ccco2)c1 | 29.6%[57.1 µM] | -2.6% | 1.7% | 9.2% | -14.3%[57.1 µM] | . | . | . | . | .
C/C=C\C=C\C(=O)Nc1cccc(C2=NOC3(C2)C[C@@H](C(N)=O)N(C(=O)C(c2ccccc2)c2ccccc2)C3)c1 (stereo partly specified) | 12.6µM* | ? | 0.3% | 1.0% | -3.4% | . | . | . | i | i
Cc1ccc(N(C(=O)COc2ccccc2C)S(=O)(=O)c2ccc(Cl)cc2)cc1 | 20.8% | -0.1% | . | -15.0% | 6.5% | . | . | . | . | .
Cc1cc(C(=O)OCC(=O)NC(=O)C2CCCCC2)ccc1[N+](=O)[O-] | 2.7% | 22.4% | . | . | -2.0% | ? | . | . | . | . | TRb SRC2 Alpha=i;TRb SRC2 FluoFP=i
COc1cccc(N2C(=O)CN(Cc3cc(OC)c(OC)c(OC)c3)C2=S)c1 | 16.8% | -22.2%[56.9 µM] | -4.1% | -7.2% | -1.4% | . | . | . | . | .
Cc1c(CC(=O)O)c(=O)oc2c(C)c3occ(-c4ccc(F)cc4)c3cc12 | -5.4% | -21.8%[56.9 µM] | ? | 0.5% | 12.9% | . | . | . | . | .
O=C(Nc1nc2ccc(F)cc2s1)c1nc(S(=O)(=O)Cc2ccccc2F)ncc1Cl | ? | ? | . | 4.1% | 3.4% | . | . | . | . | .
CS(=O)(=O)c1ccc(C(=O)OC(C(=O)NC2C3CC4CC(C3)CC2C4)c2ccccc2)cc1[N+](=O)[O-] (stereo unspecified) | . | . | . | . | . | 10µM* | . | . | . | .
